Source: ChEMBL document CHEMBL1961873, “Compounds: GSK PKIS; Assays: Nanosyn kinase panel” (2012)
“And” between values parts separate entries of the source, which are not always exact repeats. Equal entries are not always repeated.

How the values were obtained:
[1] = molecular target: Protein kinase C gamma type (Homo sapiens) (UniProt P05129); conditions: at 1 µM;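 further: each value is an averaged percent inhibition of the enzyme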
[2] = molecular target: T1, Protein kinase C iota type (Homo sapiens) (UniProt P41743); conditions: at 0.1 µM
T1 sequence (whole entry): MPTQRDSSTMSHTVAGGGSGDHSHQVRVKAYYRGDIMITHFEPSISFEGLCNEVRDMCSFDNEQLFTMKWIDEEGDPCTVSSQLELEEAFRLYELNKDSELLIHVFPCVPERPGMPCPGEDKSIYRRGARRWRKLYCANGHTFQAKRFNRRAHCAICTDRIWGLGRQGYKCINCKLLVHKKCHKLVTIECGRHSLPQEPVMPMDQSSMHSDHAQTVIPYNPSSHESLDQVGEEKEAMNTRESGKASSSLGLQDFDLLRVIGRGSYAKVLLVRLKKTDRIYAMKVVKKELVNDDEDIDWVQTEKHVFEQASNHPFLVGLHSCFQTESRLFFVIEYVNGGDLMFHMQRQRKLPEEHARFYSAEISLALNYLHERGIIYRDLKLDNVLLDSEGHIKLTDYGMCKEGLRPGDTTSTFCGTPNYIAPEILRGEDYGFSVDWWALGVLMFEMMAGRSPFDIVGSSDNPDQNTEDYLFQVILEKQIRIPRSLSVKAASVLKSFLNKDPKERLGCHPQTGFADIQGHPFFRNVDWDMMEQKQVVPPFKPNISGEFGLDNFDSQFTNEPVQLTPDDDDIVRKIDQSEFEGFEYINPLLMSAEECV

[3] = molecular target: T1, Protein kinase C iota type (Homo sapiens); conditions: at 1 µM
[4] = molecular target: Protein kinase C theta type (Homo sapiens) (UniProt Q04759); conditions: at 0.1 µM
Chain of Protein kinase C theta type (Homo sapiens) (Q04759 whole entry, looked up): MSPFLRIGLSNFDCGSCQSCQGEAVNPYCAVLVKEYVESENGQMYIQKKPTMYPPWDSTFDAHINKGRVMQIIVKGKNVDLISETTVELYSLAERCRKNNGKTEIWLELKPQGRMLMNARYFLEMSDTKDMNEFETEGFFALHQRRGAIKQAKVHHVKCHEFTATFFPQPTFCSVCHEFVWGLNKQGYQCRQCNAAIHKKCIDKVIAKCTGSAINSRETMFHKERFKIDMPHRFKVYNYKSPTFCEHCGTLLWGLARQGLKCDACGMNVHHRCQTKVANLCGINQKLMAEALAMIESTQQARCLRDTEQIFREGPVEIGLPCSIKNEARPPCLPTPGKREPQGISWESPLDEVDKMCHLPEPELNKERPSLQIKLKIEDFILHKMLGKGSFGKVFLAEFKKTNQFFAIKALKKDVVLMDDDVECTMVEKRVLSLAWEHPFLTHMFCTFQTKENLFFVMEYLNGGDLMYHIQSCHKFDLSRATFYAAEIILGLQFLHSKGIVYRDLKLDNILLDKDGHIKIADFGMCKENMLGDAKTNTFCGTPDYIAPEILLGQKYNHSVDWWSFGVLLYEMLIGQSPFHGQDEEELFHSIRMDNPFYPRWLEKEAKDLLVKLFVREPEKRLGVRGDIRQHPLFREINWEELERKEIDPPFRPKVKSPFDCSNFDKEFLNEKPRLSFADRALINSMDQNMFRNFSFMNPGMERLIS

[5] = molecular target: Protein kinase C theta type (Homo sapiens) (UniProt Q04759); conditions: at 1 µM
[6] = molecular target: Protein kinase C beta type (Homo sapiens) (UniProt P05771); conditions: at 0.1 µM
Chain of Protein kinase C beta type (Homo sapiens) (P05771 2-671 limits assumed): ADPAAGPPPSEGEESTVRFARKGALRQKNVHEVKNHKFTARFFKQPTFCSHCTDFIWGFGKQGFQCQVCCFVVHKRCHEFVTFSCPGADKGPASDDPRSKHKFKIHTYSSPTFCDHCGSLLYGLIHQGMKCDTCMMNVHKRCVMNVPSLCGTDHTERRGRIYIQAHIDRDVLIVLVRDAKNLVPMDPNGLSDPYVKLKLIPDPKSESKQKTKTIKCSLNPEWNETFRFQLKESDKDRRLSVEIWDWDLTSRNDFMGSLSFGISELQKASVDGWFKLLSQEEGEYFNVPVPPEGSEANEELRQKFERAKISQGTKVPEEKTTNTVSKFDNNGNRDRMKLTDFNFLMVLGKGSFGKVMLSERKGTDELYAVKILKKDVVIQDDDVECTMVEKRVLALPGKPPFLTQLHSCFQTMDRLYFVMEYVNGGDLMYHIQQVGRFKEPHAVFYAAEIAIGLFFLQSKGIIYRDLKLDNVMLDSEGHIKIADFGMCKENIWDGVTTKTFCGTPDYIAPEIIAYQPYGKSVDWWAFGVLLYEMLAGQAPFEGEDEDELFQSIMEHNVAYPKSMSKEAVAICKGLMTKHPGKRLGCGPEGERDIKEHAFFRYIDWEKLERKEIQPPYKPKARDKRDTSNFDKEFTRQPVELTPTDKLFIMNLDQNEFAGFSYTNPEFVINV

[7] = molecular target: Protein kinase C beta type (Homo sapiens) (UniProt P05771); conditions: at 1 µM
[8] = molecular target: T2, Serine/threonine-protein kinase D1 (Homo sapiens) (UniProt Q15139); conditions: at 0.1 µM
T2 sequence (whole entry): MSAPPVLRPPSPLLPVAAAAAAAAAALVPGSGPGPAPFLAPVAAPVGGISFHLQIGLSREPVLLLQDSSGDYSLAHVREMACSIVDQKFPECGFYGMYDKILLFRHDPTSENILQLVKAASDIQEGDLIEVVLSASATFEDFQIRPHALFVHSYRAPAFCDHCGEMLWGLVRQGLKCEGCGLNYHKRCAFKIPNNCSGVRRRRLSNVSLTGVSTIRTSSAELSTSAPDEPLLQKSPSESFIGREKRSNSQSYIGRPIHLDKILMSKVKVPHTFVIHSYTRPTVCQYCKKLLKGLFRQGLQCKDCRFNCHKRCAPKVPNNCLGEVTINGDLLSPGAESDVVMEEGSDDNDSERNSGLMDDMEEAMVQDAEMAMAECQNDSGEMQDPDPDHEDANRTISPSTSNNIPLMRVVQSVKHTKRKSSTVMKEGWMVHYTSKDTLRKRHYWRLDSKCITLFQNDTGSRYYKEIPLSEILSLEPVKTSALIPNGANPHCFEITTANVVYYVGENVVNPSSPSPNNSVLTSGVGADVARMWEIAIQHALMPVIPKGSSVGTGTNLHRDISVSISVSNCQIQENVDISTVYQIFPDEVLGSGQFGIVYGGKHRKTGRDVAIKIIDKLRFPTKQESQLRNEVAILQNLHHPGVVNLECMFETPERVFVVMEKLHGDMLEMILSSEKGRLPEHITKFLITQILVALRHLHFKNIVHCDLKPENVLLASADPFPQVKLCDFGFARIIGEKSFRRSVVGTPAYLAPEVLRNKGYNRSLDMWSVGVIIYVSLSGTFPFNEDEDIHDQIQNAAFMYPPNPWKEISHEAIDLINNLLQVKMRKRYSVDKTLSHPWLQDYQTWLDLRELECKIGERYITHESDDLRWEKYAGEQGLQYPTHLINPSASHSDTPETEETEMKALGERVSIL

[9] = molecular target: T2, Serine/threonine-protein kinase D1 (Homo sapiens); conditions: at 1 µM
[10] = molecular target: T3, Serine/threonine-protein kinase D2 (Homo sapiens) (UniProt Q9BZL6); conditions: at 0.1 µM;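 further: reported percent inhibition values are means, part of the GSK PKIS kinase panel screen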
T3 sequence (whole entry): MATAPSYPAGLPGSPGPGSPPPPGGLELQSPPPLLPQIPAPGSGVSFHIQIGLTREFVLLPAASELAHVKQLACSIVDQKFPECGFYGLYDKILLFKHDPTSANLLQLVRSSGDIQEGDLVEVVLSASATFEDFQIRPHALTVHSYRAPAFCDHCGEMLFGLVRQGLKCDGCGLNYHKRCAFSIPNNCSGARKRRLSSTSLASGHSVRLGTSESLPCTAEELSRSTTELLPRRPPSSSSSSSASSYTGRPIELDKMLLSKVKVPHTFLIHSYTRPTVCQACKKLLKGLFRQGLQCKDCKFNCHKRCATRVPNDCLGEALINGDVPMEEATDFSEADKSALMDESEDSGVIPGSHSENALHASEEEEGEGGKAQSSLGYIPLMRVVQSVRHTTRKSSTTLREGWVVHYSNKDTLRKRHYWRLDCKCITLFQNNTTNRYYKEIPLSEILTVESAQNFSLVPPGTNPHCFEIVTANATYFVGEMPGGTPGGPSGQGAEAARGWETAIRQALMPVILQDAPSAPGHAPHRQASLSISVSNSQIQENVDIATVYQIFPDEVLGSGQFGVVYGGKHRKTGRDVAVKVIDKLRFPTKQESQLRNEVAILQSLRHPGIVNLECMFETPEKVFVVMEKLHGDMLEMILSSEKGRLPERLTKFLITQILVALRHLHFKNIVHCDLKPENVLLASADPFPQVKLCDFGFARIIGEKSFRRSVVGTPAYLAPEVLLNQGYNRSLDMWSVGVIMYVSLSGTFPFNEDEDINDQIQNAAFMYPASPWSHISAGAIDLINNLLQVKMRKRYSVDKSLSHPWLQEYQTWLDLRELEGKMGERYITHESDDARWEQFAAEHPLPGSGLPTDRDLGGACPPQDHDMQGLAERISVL

Row | Structure (SMILES) | inhibition [1] | inhibition [2] | inhibition [3] | inhibition [4] | inhibition [5] | inhibition [6] | inhibition [7] | inhibition [8] | inhibition [9] | inhibition [10]
1 | COc1cc(N2CCN(C(C)C)CC2)ccc1Nc1nc(Nc2cccc(F)c2C(=O)O)c2cc[nH]c2n1 | 5.49% | 0.72% | 0.65% | 2.48% | 3.08% | 1.66% | 2.08% | 3.89% | 6.58% | 3.65%
2 | CS(=O)(=O)CCNCc1ccoc1-c1ccc2ncnc(Nc3ccc(OCc4ccccc4)cc3)c2c1 | 0.87% | 0.27% | -1.03% | -0.2% | 0.08% | -0.23% | 0.72% | 1.6% | 2.33% | 1.46%
3 | FC(F)(F)CNc1nccc(-c2cnn3ncccc23)n1 | -1.39% | 1.84% | 1.19% | 1.1% | 1.36% | 0.94% | 1.72% | 3.65% | 5.03% | 3.32%
4 | NS(=O)(=O)c1ccc(N/N=C2\C(=O)Nc3cccc(CCc4ccncc4)c32)cc1 | -0.16% | 0.18% | 1.06% | 0.33% | -0.34% | -0.03% | 0.05% | 1.18% | 1.94% | 0.05%
5 | COc1cc(Nc2ncc(-c3ccccc3)o2)cc(OC)c1 | 2.55% | 2.88% | 3.11% | 2.43% | 3.38% | 0.78% | 2.17% | 4.12% | 5.16% | 3.39%
6 | COc1cccc(-n2ncc3c(N/N=C/c4ccc(C(=O)NCCN(C)C)cc4)ncnc32)c1 | 4.05% | 2.38% | 10.3% | 1.61% | 1.46% | 1.88% | 17.7% | 2.09% | 7.26% | 2.5%
7 | Nc1nccc(-c2c(-c3ccc(F)cc3)ncn2C2CCNCC2)n1 | 8.84% and 8.7% | -1.01% and 0.25% | 0.48% and 1.35% | -1.64% and -0.14% | -0.41% and 0.45% | 3.39% and 5.75% | 28.4% and 33.6% | -0.71% and 3.19% | 26.6% and 34.1% | -0.79% and 3.35%
8 | CCS(=O)(=O)c1ccc(OC)c(Nc2ncc(-c3cccc(F)c3)o2)c1 | 5.39% | 2.05% | 3.04% | 2.72% | 4.21% | 1.9% | 4.01% | 4.25% | 5.42% | 3.92%
9 | COC(=O)Nc1nc2cc(Oc3ccc(NC(=O)Nc4ccccc4)cc3)ccc2[nH]1 | 4.89% | -0.48% | -0.69% | 1.38% | 2.87% | 0.28% | 0.72% | 2.86% | 3.15% | 2.3%
10 | N#Cc1ccc2c(-c3ccnc(NC4CC4)n3)c(-c3ccc(F)cc3)nn2c1 | 1.83% | 0.18% | 0.6% | 1.35% | 1.42% | 1.33% | 4.8% | 5.97% | 40% | 5.96%
11 | COc1cccc(Nc2nccc(-c3cnn4ncccc34)n2)c1 | 9.31% | -1.42% | -1.07% | 0.2% | 4.75% | 0.37% | 7.43% | 4.01% | 38.2% | 2.78%
12 | Cc1nnc(-c2cccc(-c3ccc(C(=O)NCC4CC4)cc3)c2)o1 | 5.25% | 2.19% | 1.94% | 3.27% | 5.18% | 1.13% | 2.65% | 4.9% | 9.11% | 5.08%
13 | CNC(=O)c1cncc(/C=C/c2ccccc2C)c1 | 4.82% | 0.25% | 1.08% | 2.42% | 5.04% | 0.51% | 3.14% | 3.24% | 5.01% | 3.71%
14 | CN(C)CCNC(=O)Nc1ccc(N(C)c2ccnc(Nc3ccc(CS(C)(=O)=O)cc3)n2)cc1 | 3.46% | 1.77% | 4.15% | 2.29% | 2.96% | 0.79% | 0.59% | 3.85% | 7.28% | 3.75%
15 | CC(C)c1ccc(-c2cc(-c3c[nH]nc3-c3ccccn3)ccn2)cc1 | 1.42% | -0.37% | 1.12% | 0.13% | -0.28% | 0.43% | 1.4% | 1.12% | 8.61% | 1.16%
